From PubChem
This is a sample that favours compounds with a hit; in the whole collection about 17% have one here.
TDP1 cell noCPT: qHTS for Inhibitors of human tyrosyl-DNA phosphodiesterase 1 (TDP1): qHTS in cells in absence of CPT | DT40 Tdp1-/- hTDP1 cells, no CPT, ATP luminescence, 48 h | Potency, µM (highest dose often 46.2 µM), hits mostly inhibitors | 420,000 tested, 15% active; also: nearly all actives have a fitted effect of over 55% in size
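DT40 Tdp1-/-;hTDP1 cells, no CPT (DMSO vehicle only), 400 cells/well; compounds pin-transferred; ≥48 hr, 37 °C; CellTiter-Glo 30 min RT dark, luminescence read.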
TGFb inhibitor: TGF-b pathway inhibition | HepG2 CAGA-GFP TGF-b/SMAD3 reporter, GFP fluorescence, 18 h; TGF-beta stimulated, 500 pg/mL final | Potency, µM (top dose mostly 46.1 µM), actives largely listed as inhibitors | 410,000 tested, 1.2% active | AID 588855; also: nearly all actives have a fitted effect of over 65% in size
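Per well, imaged GFP fluorescence of HEPG2 CAGA-GFP cells gives the signal; cells get compound, then TGF-beta (500 pg/mL final), 18 h at 37 degrees C; %Activity versus -TGF-beta and +DMSO controls.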
TDP1 cell CPT: growth inhibition of DT40 Tdp1-/-;hTDP1 cells with camptothecin (screen for TDP1 inhibitors); chicken DT40 Tdp1-/-;hTDP1 cells + 20 nM CPT, ATP luminescence, 48 h; Potency, µM (doses to about 46.2 µM), hits mostly inhibitors; 420,000 tested, 12% active; AID 686979; also: nearly all actives have a fitted effect of over 55% in size
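Cell growth measured by CellTiter-Glo luminescence after a minimum 48 h, 37 C compound exposure with 20 nM CPT in Tdp1-knockout DT40 cells stably expressing hTDP1, seeded 400/well; qHTS titration format.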
HT1080 IDH1KD tx: toxicity to HT-1080 IDH1 knockdown cells (counter line); 360,000 tested, 2% active; HT-1080 IDH1 knockdown viability, ATP luminescence, 48 h; Potency, µM (series often up to 46.1 µM), most hits filed as cytotoxic
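After a 2 h attachment period, IDH1KD HT-1080 cells took pin-transferred compound for 48 h at 37 °C; ATP-based luminescence after 10 min room-temperature reagent incubation reported viability.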
HT1080-NT tox: kills 2HG-producing HT-1080-NT fibrosarcoma cells. Potency, µM (highest dose often 46.1 µM), most hits filed as cytotoxic. AID 686970. 360,000 tested, 1.6% active. HT-1080-NT fibrosarcoma viability, CellTiter-Glo ATP luminescence, 48 h;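 also: NT is the 2HG producing partner of a matched IDH1 knockdown line; nearly all actives have a fitted effect of over 55% in size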
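Toxicity toward the 2HG-producing NT line was scored as %Activity, normalised to DMSO and no-cell wells, from CellTiter-Glo luminescence after 48 hours' treatment.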
HepG2 tox: kills HepG2 cells in TGF-b inhibitor counter-screen. AID 588856. 410,000 tested, 0.76% active. HepG2 CAGA-GFP viability, ATP luminescence, 18 h. Potency, µM (titrated, usually from 46.1 µM), most hits filed as cytotoxic
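CellTiter-Glo luminescence gave cytotoxicity after 18 hours at 37 degrees C. The cells were HepG2 CAGA-GFP in 1% FBS DMEM, stimulated with 500 pg/mL TGF-beta after compound addition. %Activity was normalised to no-cell wells (complete cell-killing) and DMSO (no toxicity), and curves were fitted and classified.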
A number is an active result; [ ] = another dose, or the depositor's remark. Calls follow the shape of the dose curve; as a rule, active = well fitted curve in the direction sought with a large enough effect; inconclusive = small, poorly fitted or top-dose-only effect, or another doubt; inactive = no such curve, though single readings can be large; an effect the other way counts as inactive or inconclusive.

Results for CC(C)(C)C(=O)N1CCC2CC1c1cc(-c3ccc4c(c3)OCO4)ccc12 (configuration not stated) ?
TDP1 cell noCPT: 23.1µM; TGFb inhibitor: inconclusive; TDP1 cell CPT: inconclusive; HT1080 IDH1KD tx: inconclusive; HT1080-NT tox: inconclusive; HepG2 tox: inactive

Results for Cc1sc2ccccc2[n+]1CC(=O)c1ccc(F)cc1 ?
TDP1 cell noCPT: inactive; TGFb inhibitor: inactive; TDP1 cell CPT: inactive; HepG2 tox: inactive

How did Cc1cccc2c(C(=O)Nn3cnnc3)cc(-c3ccccc3Cl)nc12 do in these assays?
TDP1 cell noCPT: inactive; TGFb inhibitor: inactive; TDP1 cell CPT: inactive; HT1080 IDH1KD tx: inactive; HT1080-NT tox: inactive; HepG2 tox: inactive

What do the screens show for `O=C(O)c1ccc(/C=N/N2CCN(C3c4ccccc4-c4ccccc43)CC2)cc1`?
TDP1 cell noCPT: inactive; TGFb inhibitor: inconclusive; TDP1 cell CPT: inactive; HT1080 IDH1KD tx: inactive; HT1080-NT tox: inactive; HepG2 tox: inactive

What do the screens show for `Cc1nn(C)c(C)c1CCC(=O)O`?
TDP1 cell noCPT: inactive; TGFb inhibitor: inactive; TDP1 cell CPT: inactive; HT1080 IDH1KD tx: inactive; HT1080-NT tox: inactive; HepG2 tox: inactive

What do the screens show for `O=C(OCCNc1nc(-c2ccccc2)nc2ccccc12)c1ccncc1`?
TDP1 cell noCPT: inactive; TGFb inhibitor: inactive; TDP1 cell CPT: inactive; HT1080 IDH1KD tx: inactive; HT1080-NT tox: inactive; HepG2 tox: inactive

How did CN(C)CCNC(=O)/C(=C/c1ccc(-c2ccc(Cl)cc2)o1)NC(=O)c1ccccc1 do in these assays?
TDP1 cell noCPT: inconclusive; TGFb inhibitor: inconclusive; TDP1 cell CPT: inconclusive; HT1080 IDH1KD tx: inactive; HT1080-NT tox: inactive; HepG2 tox: 15.8µM

What do the screens show for `Cc1nc2sccn2c1CN1CCOc2ccc(CN3C[C@@H](C)O[C@@H](C)C3)cc2C1`?
TDP1 cell noCPT: 8.2µM; TDP1 cell CPT: 10µM

What do the screens show for `CCN(CC)CCN(Cc1cc2cc(C)c(C)cc2[nH]c1=O)C(=S)NCc1ccco1`?
TDP1 cell noCPT: inactive; TGFb inhibitor: inconclusive; TDP1 cell CPT: inactive; HT1080 IDH1KD tx: inconclusive; HT1080-NT tox: inconclusive; HepG2 tox: inactive

What do the screens show for `CCCN1CCC(=O)N([C@H](CSc2ccccc2)Cc2ccccc2)CC1`?
TDP1 cell noCPT: 11.2µM; TGFb inhibitor: inconclusive; TDP1 cell CPT: 11.2µM; HT1080 IDH1KD tx: inactive; HT1080-NT tox: inactive; HepG2 tox: inactive

What do the screens show for `CC(C)C[C@@H](CNCC(=O)[C@H](Cc1ccccc1)NC(=O)c1[nH]cnc1C(=O)N[C@H](CN)CC(C)C)NC(=O)c1nc[nH]c1C(=O)N[C@@H](CC(=O)O)C(=O)O`?
TDP1 cell noCPT: inactive; TGFb inhibitor: inactive; TDP1 cell CPT: inactive; HT1080 IDH1KD tx: inactive; HT1080-NT tox: inactive; HepG2 tox: inactive

How did CCN(CC)CCNC(=S)Nc1ccc2nc(N3CCN(C)CC3)cc(C)c2c1 do in these assays?
TDP1 cell noCPT: 16µM; TGFb inhibitor: inactive; TDP1 cell CPT: 26µM; HT1080 IDH1KD tx: inactive; HT1080-NT tox: inconclusive; HepG2 tox: inactive

Results for CCCC1(c2ccccc2)NC(=O)N(CC(=O)c2[nH]c(C)c(C(=O)OCC)c2C)C1=O (configuration not stated) ?
TDP1 cell noCPT: 20.6µM; TGFb inhibitor: inactive; TDP1 cell CPT: inconclusive; HT1080 IDH1KD tx: inactive[9.24 µM]; HT1080-NT tox: inconclusive; HepG2 tox: inactive

How did CCN(C(=O)CSc1nc2n[nH]c(C)c2c(=N)n1-c1ccc(Cl)c(C)c1)c1cccc(C)c1 do in these assays?
TDP1 cell noCPT: 20.6µM; TGFb inhibitor: inactive; TDP1 cell CPT: 18.4µM; HT1080 IDH1KD tx: inactive; HT1080-NT tox: inactive; HepG2 tox: inactive

Results for O=C(NCc1cc2ccccc2[nH]1)C1CCC(=O)N(CCCN2CCCC2=O)C1 (configuration not stated) ?
TDP1 cell noCPT: inactive; TGFb inhibitor: inactive; TDP1 cell CPT: inactive; HT1080 IDH1KD tx: inactive; HT1080-NT tox: inactive; HepG2 tox: inactive

How did COc1ccc(C(=O)N/N=C\c2ccc(OC)c(COc3ccccc3Br)c2)c(OC)c1 do in these assays?
TDP1 cell noCPT: inconclusive; TGFb inhibitor: inactive; TDP1 cell CPT: 23.1µM; HT1080 IDH1KD tx: inconclusive; HT1080-NT tox: inactive; HepG2 tox: inactive

What do the screens show for `O=C1CN(C(=O)c2ccc(S(=O)(=O)N3CCCC3)cc2)C(c2ccccc2)c2cc(F)ccc2N1` (configuration not stated)?
TDP1 cell noCPT: inconclusive; TGFb inhibitor: inactive; TDP1 cell CPT: inconclusive; HepG2 tox: inactive

How did COc1cccc(-c2cnc(C(O)c3ccc(Cl)cc3C)[nH]2)c1 (configuration not stated) do in these assays?
TDP1 cell noCPT: 16µM; TGFb inhibitor: inactive; TDP1 cell CPT: 23µM; HT1080 IDH1KD tx: inactive; HT1080-NT tox: inactive; HepG2 tox: inactive

What do the screens show for `CCc1ccccc1NC(=O)Nc1cc(C(=O)NCc2cccc(F)c2)ccc1N1CCCC1`?
TDP1 cell noCPT: 2.6µM; TGFb inhibitor: inactive; TDP1 cell CPT: 3.3µM; HepG2 tox: inactive

How did CC(=O)N(c1ccc(Cl)cc1)C1SC(=O)N(c2ccccc2)C1=O (configuration not stated) do in these assays?
TDP1 cell noCPT: inconclusive; TDP1 cell CPT: inactive; HT1080 IDH1KD tx: inactive; HT1080-NT tox: inactive

Results for O=c1c2c([nH]c3ccccc13)CCCC2 ?
TDP1 cell noCPT: 8.2µM; TGFb inhibitor: inactive; TDP1 cell CPT: inconclusive; HT1080 IDH1KD tx: inactive; HT1080-NT tox: inactive; HepG2 tox: inactive

Results for N#CCCn1c(=O)c(-c2ccc(F)cc2)nc2cnc(Oc3ccccc3)nc21 ?
TDP1 cell noCPT: inactive; TDP1 cell CPT: inactive

How did Cc1nn(CC(O)COc2ccc3c(c2)CCC3)c(C)c1C (configuration not stated) do in these assays?
TDP1 cell noCPT: 20.6µM; TGFb inhibitor: inactive; TDP1 cell CPT: inconclusive; HT1080 IDH1KD tx: inactive; HT1080-NT tox: inactive; HepG2 tox: inactive
